Data taken from PubChem BioAssay (NCATS).
Values joined by “and” are separate entries in the source; they are usually repeats but may differ in a detail not shown here. Equal entries are not always repeated. Values without a mark were called inactive. Records with an inconclusive call do not appear. Entries that show only a call come without a potency. Active and inactive are the calls of the source. Unless noted, the call rests on the fitted dose curve.

Assays:
[1] = target: Androgen receptor (Homo sapiens) (UniProt P10275); assay: qHTS assay for small molecule agonists of androgen receptor signaling (AID 588515; active means well fitted curve in the direction sought with a large enough effect in the signal ratio, with a control signal flat; the % refers to the signal ratio); conditions: AR-UAS-bla HEK293, beta-lactamase ratio, agonist 16 h; active compounds read high
Sequence of Androgen receptor (Homo sapiens) (P10275 whole entry, looked up): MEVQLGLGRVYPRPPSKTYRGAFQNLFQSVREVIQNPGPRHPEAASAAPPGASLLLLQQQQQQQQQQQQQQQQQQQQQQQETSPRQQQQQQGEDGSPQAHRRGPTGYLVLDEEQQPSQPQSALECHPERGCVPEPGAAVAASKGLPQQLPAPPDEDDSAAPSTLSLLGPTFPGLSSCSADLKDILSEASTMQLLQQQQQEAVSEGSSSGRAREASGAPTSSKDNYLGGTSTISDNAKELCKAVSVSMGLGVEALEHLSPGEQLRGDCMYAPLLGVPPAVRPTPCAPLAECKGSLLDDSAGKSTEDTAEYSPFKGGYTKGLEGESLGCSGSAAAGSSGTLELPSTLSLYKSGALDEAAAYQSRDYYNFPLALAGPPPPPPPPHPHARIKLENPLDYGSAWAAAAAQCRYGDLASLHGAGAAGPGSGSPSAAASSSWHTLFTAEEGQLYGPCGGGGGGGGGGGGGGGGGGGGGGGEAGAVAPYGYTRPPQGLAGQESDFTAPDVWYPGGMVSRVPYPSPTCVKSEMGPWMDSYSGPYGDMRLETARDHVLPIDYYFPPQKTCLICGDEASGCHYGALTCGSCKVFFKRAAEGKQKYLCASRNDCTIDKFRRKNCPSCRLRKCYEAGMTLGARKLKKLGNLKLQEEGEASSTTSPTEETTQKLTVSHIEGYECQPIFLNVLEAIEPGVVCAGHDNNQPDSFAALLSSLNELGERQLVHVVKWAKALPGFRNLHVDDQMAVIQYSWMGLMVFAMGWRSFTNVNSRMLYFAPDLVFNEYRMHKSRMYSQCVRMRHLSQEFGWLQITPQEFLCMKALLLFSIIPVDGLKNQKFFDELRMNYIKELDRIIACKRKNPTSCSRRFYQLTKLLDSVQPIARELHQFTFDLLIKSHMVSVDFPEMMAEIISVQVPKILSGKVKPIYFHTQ
Procedure, shortened: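 Stimulation of an AR-responsive β-lactamase reporter in GripTite HEK293 cells was measured after 16 h compound exposure at 37 °C, via CCF4 fluorescence after 2 h RT. EC50 from Hill fits, normalized to R1881 at 30 nM.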

[2] = target: Androgen receptor (Homo sapiens) (UniProt P10275); assay: qHTS assay for small molecule antagonists of androgen receptor signaling (AID 588516; active means well fitted curve in the direction sought with a large enough effect in the signal ratio, with a control signal flat, not every such curve was filed as active; the % refers to the signal ratio); conditions: AR-UAS-bla HEK293, beta-lactamase ratio, antagonist mode, 16 h; series mostly up to 76.8 µM
Procedure, shortened: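 Antagonist mode: inhibition of R1881-stimulated (10 nM final) bla reporter in GeneBLAzer AR HEK 293 cells, 16 h at 37C, compounds titrated. IC50 and efficacy from Hill-equation fits of 405/460–530 nm FRET ratios.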

[3] = qHTS assay to identify small molecules that stimulate interleukin-8 (IL-8) secretion (AID 651758; active means well fitted activation curve with a large enough effect in the signal ratio; the % refers to the signal ratio); conditions: HTRF ratio (665/615); series mostly up to 92.2 µM
Procedure, shortened: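 Quantitative HTS in THP-1 monocytic cells at 2000 cells per well, with 16 hrs compound incubation at 37 C. IL-8 in the medium was then quantified by HTRF immunoassay, read after 1-3 hrs at room temperature.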

[4] = target: Cytochrome P450 3A4 (Homo sapiens) (UniProt P08684); assay: qHTS Assay for Activators of Cytochrome P450 3A4 (AID 885; active means well fitted activation curve with a large enough effect; further: nearly all actives have a fitted effect of over 65% in size); conditions: recombinant CYP3A4, Luciferin-PPXE luminescence, 60 min; series mostly up to 57.1 µM
Sequence of Cytochrome P450 3A4 (Homo sapiens) (P08684 whole entry, looked up): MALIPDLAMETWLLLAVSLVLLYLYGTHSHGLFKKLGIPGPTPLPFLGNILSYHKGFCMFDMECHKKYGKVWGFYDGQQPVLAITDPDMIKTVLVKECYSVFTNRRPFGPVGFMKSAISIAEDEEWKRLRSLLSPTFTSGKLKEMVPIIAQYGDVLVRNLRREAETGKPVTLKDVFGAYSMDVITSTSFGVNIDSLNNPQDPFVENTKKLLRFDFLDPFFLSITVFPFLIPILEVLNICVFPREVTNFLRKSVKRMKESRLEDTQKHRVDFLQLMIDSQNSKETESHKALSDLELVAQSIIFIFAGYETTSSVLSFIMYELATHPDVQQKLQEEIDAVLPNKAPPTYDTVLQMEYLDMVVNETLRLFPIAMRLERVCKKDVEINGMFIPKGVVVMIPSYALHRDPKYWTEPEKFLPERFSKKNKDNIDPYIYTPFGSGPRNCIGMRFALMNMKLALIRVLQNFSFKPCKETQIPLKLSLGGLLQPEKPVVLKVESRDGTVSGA
Procedure, shortened: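 Luminescent readout of luciferin formed from 25 uM Luciferin-PPXE (KM level) by 20 nM CYP3A4 in 200 mM KPO4, with 60 min NADPH-driven reaction at room temperature after 10 min compound exposure. Ketoconazole (57 uM) defined 100% inhibition.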

[5] = target: Estrogen receptor (Homo sapiens) (UniProt P03372); assay: qHTS assay for small molecule agonists of estrogen receptor alpha signaling (AID 588514); conditions: ER-alpha-UAS-bla HEK293, beta-lactamase ratio, 18 h; series mostly up to 76.8 µM; further: nearly all actives have a fitted effect of over 70% in size
Sequence of Estrogen receptor (Homo sapiens) (P03372 whole entry, looked up): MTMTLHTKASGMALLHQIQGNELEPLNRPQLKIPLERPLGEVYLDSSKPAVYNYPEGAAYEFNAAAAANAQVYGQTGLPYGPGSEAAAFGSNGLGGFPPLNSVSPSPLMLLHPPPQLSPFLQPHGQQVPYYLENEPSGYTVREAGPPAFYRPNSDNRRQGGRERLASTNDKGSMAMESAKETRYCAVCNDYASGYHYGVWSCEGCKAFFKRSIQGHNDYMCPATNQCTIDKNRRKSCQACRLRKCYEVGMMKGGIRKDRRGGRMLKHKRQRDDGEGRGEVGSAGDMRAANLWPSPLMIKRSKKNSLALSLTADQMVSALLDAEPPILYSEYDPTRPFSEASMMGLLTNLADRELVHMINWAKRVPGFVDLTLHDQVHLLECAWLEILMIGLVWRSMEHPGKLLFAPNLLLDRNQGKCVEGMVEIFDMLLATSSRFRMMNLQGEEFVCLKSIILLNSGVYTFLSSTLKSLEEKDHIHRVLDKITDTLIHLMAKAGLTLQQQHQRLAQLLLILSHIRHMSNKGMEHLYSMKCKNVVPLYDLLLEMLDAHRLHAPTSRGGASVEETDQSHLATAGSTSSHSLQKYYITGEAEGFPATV
Procedure, shortened: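 Efficacy is expressed against 20 nM 17-beta-estradiol (100%) and DMSO basal (0%); EC50 from Hill equation. Assay: beta-lactamase reporter in ER-alpha-UAS-bla HEK 293 cells, 18 h compound incubation, CCF4 detection.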

[6] = target: Bile acid receptor (Homo sapiens) (UniProt Q96RI1); assay: qHTS assay for small molecule agonists of farnesoid X receptor signaling (AID 588527); conditions: HEK293T FXR-UAS-bla, beta-lactamase ratio, 16 h; active compounds read high
Sequence of Bile acid receptor (Homo sapiens) (Q96RI1 whole entry, looked up): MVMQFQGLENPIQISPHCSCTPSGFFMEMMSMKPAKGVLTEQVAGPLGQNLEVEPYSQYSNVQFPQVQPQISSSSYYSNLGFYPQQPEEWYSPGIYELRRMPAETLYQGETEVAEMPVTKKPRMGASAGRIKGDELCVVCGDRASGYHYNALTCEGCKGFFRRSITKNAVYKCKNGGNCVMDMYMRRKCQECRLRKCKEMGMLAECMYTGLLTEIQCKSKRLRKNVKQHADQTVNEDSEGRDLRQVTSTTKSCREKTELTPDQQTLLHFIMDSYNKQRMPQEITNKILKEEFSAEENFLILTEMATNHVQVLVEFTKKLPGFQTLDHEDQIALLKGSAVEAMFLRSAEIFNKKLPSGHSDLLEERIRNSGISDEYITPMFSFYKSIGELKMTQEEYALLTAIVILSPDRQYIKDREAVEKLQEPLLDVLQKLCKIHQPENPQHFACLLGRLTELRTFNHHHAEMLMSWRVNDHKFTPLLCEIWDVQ
Procedure, shortened: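 Agonist-mode beta-lactamase reporter in GeneBLAzer FXR-UAS-bla HEK293T cells, titration up to 92 uM, 16 h exposure at 37 C, CCF4 fluorescence. Response scaled to DMSO (0%) and 100 uM chenodeoxycholic acid (100%), then Hill-fitted for EC50 and efficacy.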

O=[N+]([O-])c1cccc2c([N+](=O)[O-])cccc12
activation [1]: 1.43%
outcome [2]: inactive
Potency [3]: inactive

c1ccc(C2CO2)cc1 (stereo not drawn)
Potency [3]: inactive

C=C(Cl)CCl
Potency [3]: inactive

CC12CC1(C)C(=O)N(c1cc(Cl)cc(Cl)c1)C2=O (stereo not drawn)
activation [1]: -2.56% and 15.9%

CC(C)CC(C)N (stereo not drawn)
Potency [3]: inactive

Clc1ccc(C(Cl)(Cl)Cl)c(Cl)c1
Potency [4]: inactive

[O-][Cl+]O
Potency [5]: inactive

Cc1ccccc1[N+](=O)[O-]
Potency [5]: inactive

C=CC=O
Potency [3]: inactive

CCC[N+](=O)[O-]
activation [6]: 2.98%

Cc1ccc(N)cc1C
Potency [5]: inactive
activation [6]: 1.96%

COc1c(C(C)(C)C)cc([N+](=O)[O-])c(C)c1[N+](=O)[O-]
Potency [3]: inactive

O=C(Cl)OCc1ccccc1
Potency [5]: inactive
Potency [3]: inactive

Clc1cc(Cl)c(Cl)c(Cl)c1
Potency [3]: inactive

N#CCBr
Potency [5]: inactive

CC(C)(C)c1ccccc1O
Potency [3]: inactive

Cc1coc2c1CCC(C)C2 (stereo not drawn)
Potency [3]: inactive

ClC(Cl)C(Cl)Cl
Potency [5]: inactive

CC(C)Br
Potency [3]: inactive

Cl/C=C\Cl
Potency [5]: inactive

C=COC(C)=O
Potency [3]: inactive

CC(=O)NNc1ccccc1
activation [1]: 7.34%
outcome [2]: inactive

Cc1cccc(N)c1C
activation [6]: -3.96%

NNC(N)=S
Potency [5]: inactive
Potency [3]: inactive

OCCCCO
activation [6]: -2.93%

O=[N+]([O-])c1ccc(Cl)c(Cl)c1Cl
Potency [5]: inactive

Cc1cnc[nH]1
activation [1]: -7.55%
activation [6]: -0.548%

CCCCCc1cc(O)cc(O)c1
Potency [4]: inactive
activation [6]: 2.26%
Potency [3]: inactive

O=P(OCCCl)(OCCCl)OCCCl
activation [6]: -0.898%
Potency [3]: inactive

Nn1cnnc1
Potency [5]: inactive

c1ccc(NNc2ccccc2)cc1
activation [6]: 1.06% and 0.0431%
Potency [3]: inactive

O=C(O)c1cccc(Cl)c1
Potency [5]: inactive
Potency [3]: inactive

Nc1ncc([N+](=O)[O-])s1
activation [6]: -2.74%

ClCCOCOCCCl
activation [6]: 0.794%

OC[P+](CO)(CO)CO
Potency [5]: inactive
Potency [3]: inactive

COC(=O)Nc1cccc(OC(=O)Nc2cccc(C)c2)c1
activation [6]: 0.654%

CCOC(=O)C1OC1(C)c1ccccc1 (stereo not drawn)
Potency [3]: inactive

Cc1cc(-c2ccc(N)c(C)c2)ccc1N
Potency [4]: inactive

CCC/C=N/O
Potency [5]: inactive
Potency [3]: inactive

Nc1ccc(-c2ccc(N)cc2)cc1
Potency [4]: inactive
Potency [5]: inactive

CCC#N
activation [6]: -0.411%

Nc1ccc(-c2ccccc2)cc1
Potency [4]: inactive
Potency [5]: inactive

CCN(CC)N=O
activation [6]: -2.25%

CN(C)c1ccccc1
activation [6]: -2.07%

Clc1cccc2ccccc12
Potency [3]: inactive

Cc1ccc(N)cc1N
Potency [5]: inactive
activation [6]: 0.164% and -1.15%

Cc1ccc2c(C)cccc2c1
Potency [5]: inactive
Potency [3]: inactive

CCCCC(=O)Cl
activation [6]: 3.38%

CCCCC#N
Potency [5]: inactive

CC1CC(=O)O1 (stereo not drawn)
activation [6]: -1.6%
